The results in this text go back to PubChem BioAssay (EPA / NIEHS).

One may read the AC50 as the concentration at which the activity in the assay is half-maximal.

Assay [1] is described as follows: APR_HepG2_NuclearSize_72hr: Apredica 72-hour HepG2 Assay for Nuclear Size (AID 2282925). The note with it: high-content imaging, actives raise or lower the signal. The method in brief:
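HepG2 cells were exposed to compounds at ten concentrations from 0.39 to 200 uM (duplicate, 0.5% DMSO final) for 72 hr. After fixation in 3.7% formaldehyde, nuclei were stained with Hoechst 33342 (2 ug/mL) and imaged at 20x.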

A short description of assay [2]: ATG_CRE_CIS: Attagene CIS-FACTORIAL HepG2 Assay for human cAMP Responsive Element (CRE) binding protein 3 (AID 2282926). The note with it: HepG2 CRE cis-reporter, Attagene multiplexed mRNA; actives raise or lower the signal. The method in brief:
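Multiplexed transcription-unit reporters transfected into HepG2; 24 h dosing; RT-PCR/capillary electrophoresis fluorescence read-out; bidirectional fit vs DMSO.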

Assay [3] has as its target CCAAT/enhancer-binding protein beta (Homo sapiens) (UniProt P17676). Put plainly: ATG_C_EBP_CIS: Attagene CIS-FACTORIAL HepG2 Assay for human CCAAT/Enhancer Binding Protein (C/EBP) beta (AID 2282927). The note with it: HepG2 Attagene cis-factorial transcription factor reporter; actives raise or lower the signal. In a few lines:
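Chemical-treated HepG2 cells (24 h) bearing cis-regulated reporter constructs were processed for total RNA, then reverse transcription, PCR amplification, fluorescent primer extension and fragment analysis; gain- and loss-of-signal were fitted against DMSO.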

The nature of assay [4]: ATG_CMV_CIS: Attagene CIS-FACTORIAL HepG2 Assay for human CMV (Internal Marker) (AID 2282928).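 Also: endpoint acts as a background internal control marker rather than a target.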 The note with it: HepG2 CMV promoter reporter, transcription factor profiling; actives raise or lower the signal. In a few lines: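 CMV internal-marker background readout in transiently transfected HepG2 cells bearing cis-regulated reporter units. Reporter mRNA is measured 24 h after dosing by RT-PCR and capillary electrophoresis, with bidirectional fitting against DMSO.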

Assay [5] in a line: ATG_DR4_LXR_CIS: Attagene CIS-FACTORIAL HepG2 Assay for human Liver X Receptor (LXR), DR4 submotif (AID 2282929). The note with it: HepG2 Attagene DR4 cis-reporter, mRNA transcription; actives raise or lower the signal. In a few lines: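 Fluorescence intensity of labelled reporter cDNA fragments, separated by capillary electrophoresis, gives the signal. HepG2 cells bearing cis-regulated reporter constructs were treated 24 h; activity fitted bidirectionally relative to DMSO negative control.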

Assay [6] addresses Aryl hydrocarbon receptor (Homo sapiens) (UniProt P35869). Put plainly: ATG_Ahr_CIS: Attagene CIS-FACTORIAL HepG2 Assay for human Aryl Hydrocarbon Receptor (Ahr) (AID 2282930). The note with it: HepG2 AhR cis-factorial reporter transcription; actives raise or lower the signal. In a few lines:
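Following 24 h of chemical dosing, transfected HepG2 liver cells with cis-driven reporter units were lysed for RNA; reporter mRNA was quantified via RT-PCR and capillary electrophoresis, and responses fitted bidirectionally from DMSO.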

Assay [7] is described as follows: ATG_AP_1_CIS: Attagene CIS-FACTORIAL HepG2 Assay for human Activator Protein 1 (AP-1) (AID 2282931). The note with it: HepG2 Attagene cis-factorial AP-1 reporter mRNA; actives raise or lower the signal. In a few lines: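 Multiplexed HepG2 reporter assay, 24 h dosing. mRNA induction detected by RT-PCR plus capillary electrophoresis. Activity fitted in both directions against DMSO.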

Assay [8] is described as follows: ATG_AP_2_CIS: Attagene CIS-FACTORIAL HepG2 Assay for human Activator Protein 2 (AP-2) (AID 2282932). The note with it: HepG2 AP-2 cis-reporter, Attagene transcription factor profiling; actives raise or lower the signal. The method in brief: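 HepG2 cells were transiently transfected with multiple cis-promoter reporter transcription units and dosed for 24 h. Reporter mRNA was measured by RT-PCR with capillary electrophoresis fluorescence; bidirectional fits relative to DMSO baseline.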

A short description of assay [9]: ATG_BRE_CIS: Attagene CIS-FACTORIAL HepG2 Assay for human Bone Morphogenetic Protein (BMP) Response Element (BRE) (AID 2282933). To be noted: HepG2 BMP response element reporter, Attagene transcription factor profiling; actives raise or lower the signal. In a few lines:
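Fluorescence-labelled reporter cDNA fragments, separated by capillary electrophoresis, gave the signal for this component of a 52-readout multiplex. HepG2 cells were transfected, exposed to chemicals for 24 h, and compared with DMSO using bidirectional fitting.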

In assay [10] the target is Retinoic acid receptor alpha (Homo sapiens) (UniProt P10276). Put plainly: ATG_DR5_RAR_CIS: Attagene CIS-FACTORIAL HepG2 Assay for human Retinoic Acid Receptor Alpha (RARE), DR5 submotif (AID 2282934).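 As to AC50: reporter responds to endogenous RAR alpha beta and gamma in HepG2 not RARA alone.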 The note with it: HepG2 Attagene cis-factorial RARE DR5 reporter, mRNA; actives raise or lower the signal. The method in brief:
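Transfected HepG2 reporter cells are exposed to chemicals for 24 h. Then RNA is extracted and the DR5 element reporter transcript is measured by RT-PCR and capillary electrophoresis, with bidirectional curve fitting relative to DMSO.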

The source made the active and inactive calls. The calls were made as follows: active = hit-call score of the fitted dose curve at least 0.9, where 1 is the maximum; inactive = score below 0.9.

Sequence of CCAAT/enhancer-binding protein beta (Homo sapiens) (P17676 whole entry, looked up, the tested form may be a part): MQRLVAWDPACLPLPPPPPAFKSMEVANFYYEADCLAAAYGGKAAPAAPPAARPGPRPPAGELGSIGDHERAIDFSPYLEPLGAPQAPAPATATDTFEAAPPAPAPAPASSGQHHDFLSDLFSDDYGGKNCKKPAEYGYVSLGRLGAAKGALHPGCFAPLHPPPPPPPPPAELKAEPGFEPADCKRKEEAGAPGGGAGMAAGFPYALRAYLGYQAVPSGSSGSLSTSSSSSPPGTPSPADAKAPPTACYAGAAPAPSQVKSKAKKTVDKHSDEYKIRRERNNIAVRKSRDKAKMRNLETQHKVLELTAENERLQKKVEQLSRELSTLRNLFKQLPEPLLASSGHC
Sequence of Aryl hydrocarbon receptor (Homo sapiens) (P35869 whole entry, looked up): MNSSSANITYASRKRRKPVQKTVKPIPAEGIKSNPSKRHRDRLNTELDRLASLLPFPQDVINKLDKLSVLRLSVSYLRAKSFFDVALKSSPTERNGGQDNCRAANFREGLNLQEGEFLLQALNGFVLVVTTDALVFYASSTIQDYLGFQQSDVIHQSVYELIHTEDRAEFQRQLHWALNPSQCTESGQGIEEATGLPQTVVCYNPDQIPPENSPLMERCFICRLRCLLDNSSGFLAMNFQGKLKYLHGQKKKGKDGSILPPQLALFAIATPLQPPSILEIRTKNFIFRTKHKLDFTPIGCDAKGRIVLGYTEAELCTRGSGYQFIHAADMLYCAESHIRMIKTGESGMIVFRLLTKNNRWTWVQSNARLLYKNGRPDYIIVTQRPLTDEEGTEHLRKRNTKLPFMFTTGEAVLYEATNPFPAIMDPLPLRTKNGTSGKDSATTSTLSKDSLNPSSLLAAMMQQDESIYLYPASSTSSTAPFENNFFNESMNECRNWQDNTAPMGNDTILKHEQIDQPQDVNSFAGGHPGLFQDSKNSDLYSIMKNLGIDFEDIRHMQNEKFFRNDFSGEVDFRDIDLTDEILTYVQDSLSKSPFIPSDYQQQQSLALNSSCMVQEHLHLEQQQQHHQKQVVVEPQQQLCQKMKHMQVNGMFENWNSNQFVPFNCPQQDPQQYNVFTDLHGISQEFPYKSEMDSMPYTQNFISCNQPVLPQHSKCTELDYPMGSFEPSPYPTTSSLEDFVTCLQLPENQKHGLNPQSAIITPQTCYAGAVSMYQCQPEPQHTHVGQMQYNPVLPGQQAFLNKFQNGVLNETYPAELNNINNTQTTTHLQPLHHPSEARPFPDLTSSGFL
Sequence of Retinoic acid receptor alpha (Homo sapiens) (P10276 whole entry, looked up): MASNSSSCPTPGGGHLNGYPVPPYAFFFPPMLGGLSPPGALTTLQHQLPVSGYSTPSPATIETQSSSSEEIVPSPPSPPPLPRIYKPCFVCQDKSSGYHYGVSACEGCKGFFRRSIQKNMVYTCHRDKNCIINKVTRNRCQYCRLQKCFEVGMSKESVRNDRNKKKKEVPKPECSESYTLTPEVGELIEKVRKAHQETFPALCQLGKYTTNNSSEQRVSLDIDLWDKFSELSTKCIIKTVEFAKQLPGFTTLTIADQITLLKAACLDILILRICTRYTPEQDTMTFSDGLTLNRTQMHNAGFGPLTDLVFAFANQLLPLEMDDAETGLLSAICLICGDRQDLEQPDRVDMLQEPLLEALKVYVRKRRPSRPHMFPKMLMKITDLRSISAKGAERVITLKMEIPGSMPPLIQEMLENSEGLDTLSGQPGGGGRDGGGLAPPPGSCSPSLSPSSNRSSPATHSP

Turning to `CS(=O)(=O)c1cc(C(F)(F)F)ccc1C(=O)c1cnoc1C1CC1`, the outcome in assay [1], in [2], in assay [3], in assay [4], in assay [5] and in [6] was inactive. For the same compound, the compound was classed as inactive in [8], in assay [9] and in assay [10]. For the same compound, the AC50 in [7] was 78.7 µM (active).
As for `CCOc1cc(C(C)(C)C)ccc1C1COC(c2c(F)cccc2F)=N1` (configuration not stated), the call in [1], in assay [3], in assay [4], in assay [6], in [7] and in assay [8] was inactive. Moreover, the compound was called inactive in [9]. The AC50 in assay [5] is 13.2 µM (active); in assay [10], 4.26 µM (active).
`CCCCC(C#N)(Cn1cncn1)c1ccc(Cl)cc1` (configuration not stated): the compound was called inactive in assay [1], in [3], in assay [4], in assay [5], in assay [6] and in assay [7]. In addition, the outcome in [8], in assay [9] and in [10] was inactive.
In the case of `Cc1c(COC(=O)[C@@H]2[C@H](/C=C(\Cl)C(F)(F)F)C2(C)C)cccc1-c1ccccc1`, the outcome in assay [1], in assay [2], in assay [3], in assay [5], in [6] and in assay [7] was inactive. For the same compound, the compound was called inactive in assay [8], in [9] and in assay [10]. In addition, in assay [4], the AC50 is 11.3 µM (active).
Turning to `CCOP(=O)(OCC)Oc1nc(Cl)c(Cl)cc1Cl`, the compound was called inactive in assay [1], in assay [2], in assay [5], in assay [6], in assay [7] and in assay [8]. The result in [9] and in assay [10] was inactive. Also, in [4], the concentration at half-maximal activity (AC50) was 19.6 µM (active).
Take `C=CCOC(=O)C(C)(C)OC(=O)c1cc(-n2c(=O)cc(C(F)(F)F)n(C)c2=O)ccc1Cl`: the compound was called inactive in assay [1], in assay [4], in [5], in assay [6], in assay [7] and in [8]. The compound was classed as inactive in assay [9].
For the compound `CC1(C)C(C=C(Cl)Cl)C1C(=O)OC(C#N)c1cccc(Oc2ccccc2)c1` (configuration not stated), the compound was classed as inactive in [1], in [4], in assay [6], in assay [7], in assay [8] and in assay [9]. The outcome in assay [10] was inactive. Besides, in assay [5], the AC50 was 30.3 µM (active).
For the compound `CC(C)Nc1nc(Cl)nc(NC(C)C)n1`, the outcome in assay [1], in assay [4], in assay [5], in [6], in assay [7] and in [8] was inactive. Moreover, the compound was classed as inactive in assay [9].
Regarding `CCOc1nc(F)cc2nc(S(=O)(=O)Nc3c(Cl)cccc3Cl)nn12`, the result in assay [2], in assay [3], in assay [4], in assay [5], in assay [6] and in assay [7] was inactive. The result in assay [8] and in assay [9] was inactive.
As for `COP(=O)(OC)O/C(C)=C/C(=O)N(C)C`, the result in [1], in [4], in [5], in assay [6], in assay [7] and in assay [8] was inactive. Further, the result in assay [9] and in [10] was inactive.
On to `COc1cc(OC)nc(NC(=O)NS(=O)(=O)c2ncccc2OCC(F)(F)F)n1`, for which the result in [1], in [2], in assay [4], in [5], in assay [6] and in [7] was inactive. In addition, the result in assay [8] and in [9] was inactive.
Take `N#Cc1c[nH]cc1-c1cccc2c1OC(F)(F)O2`: the call in [1] and in assay [7] was inactive. The concentration at half-maximal activity (AC50) in assay [3] was 8.24 µM (active); in assay [4] it was 29 µM (active); in assay [5], 1.19 µM (active); in [8], 13.5 µM (active); in [9] it was 22.2 µM (active).
In the case of `COC(=O)NS(=O)(=O)c1ccc(N)cc1`, the outcome in [1], in assay [2], in assay [4], in assay [5], in assay [6] and in assay [7] was inactive. Further, the call in assay [8] and in [9] was inactive.
As for `CC(C)(C)C(=O)C(Oc1ccc(Cl)cc1)n1cncn1` (configuration not stated), the compound was called inactive in [1], in [4], in assay [5] and in assay [8]. Moreover, the AC50 is 34.7 µM (active) in assay [6], 74.2 µM (active) in assay [7], 50 µM (active) in assay [9] and 12.8 µM (active) in assay [10].
In the case of `COc1ccc(-c2ccccc2)cc1NNC(=O)OC(C)C`, the compound was called inactive in [1], in assay [3], in assay [5], in assay [8] and in [10]. The AC50 in [4] is 13.5 µM (active); in assay [7], 14.7 µM (active); in [9], 2.32 µM (active).
As for `CC(C)=CC1C(C(=O)OCc2coc(Cc3ccccc3)c2)C1(C)C` (configuration not stated), the call in assay [1], in assay [3], in assay [4], in assay [6] and in assay [8] was inactive. The AC50 in assay [2] is 13.2 µM (active); in assay [5], 73.6 µM (active); in [7] it was 14.3 µM (active); in assay [9], 15.5 µM (active); in assay [10] it was 8.01 µM (active).
For the compound `Cc1ccc(N=CN(C)C=Nc2ccc(C)cc2C)c(C)c1`, the result in assay [1], in [4], in assay [5], in [6], in assay [7] and in [8] was inactive. In addition, the result in [9] and in assay [10] was inactive.
